# Records with an inconclusive call do not appear. A call without a number means that no potency is given here. Unmarked numbers belong to inactive results. The source made the active and inactive calls. Unless noted, calls follow the shape of the dose curve; as a rule, active = well fitted curve in the direction sought with a large enough effect in the repeat runs; inconclusive = weak or mixed curves; inactive = no such curve, though single readings can be large; an effect the other way counts as inactive or inconclusive.
# Legend:
# [1] = qHTS assay to identify small molecule antagonists of the thyroid receptor (TR) signaling pathway (AID 743065); also: series mostly up to about 70 µM; nearly all actives have a fitted effect of over 55% in size
# Outline: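 GH3.TRE-Luc rat pituitary cells (two TREs driving luciferase) were dosed with compound, then stimulated with 1 nM T3 (final) for 23.5 h at 37 C. ONE-Glo luminescence was the read-out, with CellTiter-Fluor fluorescence as the cytotoxicity counter-screen.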
# [2] = system: thyroid hormone receptor (rat, GH3 cells); experiment: qHTS assay to identify small molecule agonists of the thyroid receptor (TR) signaling pathway (AID 743066; calls by dose curve)
# [3] = molecular target: Estrogen receptor (Homo sapiens) (UniProt P03372); experiment: qHTS assay to identify small molecule antagonists of the estrogen receptor alpha (ER-alpha) signaling pathway (AID 743069; active = well fitted curve in the direction sought with a large enough effect in the signal ratio in the repeat runs, not every such curve was filed as active; the % refers to the signal ratio)
# Outline: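 Beta-lactamase FRET fluorescence is read after 2 hr at room temperature with LiveBLAzer B/G substrate. Before that, ER-alpha-bla HEK293 cells sit 4 hr after plating, then receive compound plus 17beta-estradiol and incubate 18 hr at 37C.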
# [4] = qHTS assay to identify small molecule antagonists of the estrogen receptor alpha (ER-alpha) signaling pathway - cell viability counter screen (AID 743074; calls by dose curve;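 also: HEK293 cells carrying ER-alpha-UAS-bla reporter stimulated with 17beta-estradiol; nearly all actives have a fitted effect of over 45% in size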)
# [5] = molecular target: Estrogen receptor (Homo sapiens) (UniProt P03372); experiment: qHTS assay to identify small molecule agonists of the estrogen receptor alpha (ER-alpha) signaling pathway (AID 743075; calls by dose curve;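 also: HEK293 GripTite cells with ER-alpha and UAS-driven beta-lactamase reporter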)
# [6] = molecular target: Estrogen receptor (Homo sapiens) (UniProt P03372); experiment: qHTS assay to identify small molecule agonists of the estrogen receptor alpha (ER-alpha) signaling pathway using the BG1 cell line (AID 743079); also: nearly all actives have a fitted effect of over 20% in size
# [7] = qHTS assay to identify small molecule antagonists of the estrogen receptor alpha (ER-alpha) signaling pathway using the BG1 cell line (AID 743080; calls by dose curve;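 also: BG1 cells stimulated with 17beta-estradiol alongside compound; series mostly up to about 70 µM; nearly all actives have a fitted effect of over 25% in size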)
# Outline: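 Luminescence from a 4×ERE-luciferase reporter in BG1-Luc-4E2 cells served as read-out. Cells, pre-cultured 5 days in stripped-serum phenol-red-free medium, were exposed to compound with 17beta-estradiol co-stimulation for 21.5 h at 37 C.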
# [8] = qHTS assay to identify small molecule antagonists of the estrogen receptor alpha (ER-alpha) signaling pathway using the BG1 cell line - cell viability counter screen (AID 743081);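 also: compound given together with 17beta-estradiol as the ER stimulus; nearly all actives have a fitted effect of over 45% in size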; also: potency is read from the fitted curve at half-maximal effect; as to activity change, negative = cytotoxicity: series mostly up to about 70 µM
# [9] = molecular target: Aromatase (Homo sapiens) (UniProt P11511); experiment: qHTS assay to identify aromatase inhibitors (AID 743083); also: series mostly up to about 70 µM; nearly all actives have a fitted effect of over 55% in size
# [10] = qHTS assay to identify small molecule antagonists of the thyroid receptor (TR) signaling pathway - cell viability counter screen (AID 743064); also: nearly all actives have a fitted effect of over 50% in size
# Outline: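 Same-well viability check: GH3.TRE-Luc cells stimulated with 1 nM T3 alongside test compound for 23.5 h, followed by CellTiter-Fluor fluorescence.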
# Sequence of Aromatase (Homo sapiens) (P11511 whole entry, looked up): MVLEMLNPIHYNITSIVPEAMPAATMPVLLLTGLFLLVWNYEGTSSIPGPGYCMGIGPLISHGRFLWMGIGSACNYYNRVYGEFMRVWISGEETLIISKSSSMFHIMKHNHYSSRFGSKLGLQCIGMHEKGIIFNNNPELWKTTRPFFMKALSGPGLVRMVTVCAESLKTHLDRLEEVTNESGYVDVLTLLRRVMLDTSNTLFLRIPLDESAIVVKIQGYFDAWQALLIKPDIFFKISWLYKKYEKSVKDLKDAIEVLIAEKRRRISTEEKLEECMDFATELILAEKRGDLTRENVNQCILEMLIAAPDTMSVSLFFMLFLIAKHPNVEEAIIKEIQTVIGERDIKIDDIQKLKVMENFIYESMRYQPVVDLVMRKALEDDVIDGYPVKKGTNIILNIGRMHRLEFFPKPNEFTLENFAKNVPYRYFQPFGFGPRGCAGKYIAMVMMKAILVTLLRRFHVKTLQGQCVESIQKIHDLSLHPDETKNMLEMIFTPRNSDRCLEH
# Sequence of Estrogen receptor (Homo sapiens) (P03372 whole entry, looked up): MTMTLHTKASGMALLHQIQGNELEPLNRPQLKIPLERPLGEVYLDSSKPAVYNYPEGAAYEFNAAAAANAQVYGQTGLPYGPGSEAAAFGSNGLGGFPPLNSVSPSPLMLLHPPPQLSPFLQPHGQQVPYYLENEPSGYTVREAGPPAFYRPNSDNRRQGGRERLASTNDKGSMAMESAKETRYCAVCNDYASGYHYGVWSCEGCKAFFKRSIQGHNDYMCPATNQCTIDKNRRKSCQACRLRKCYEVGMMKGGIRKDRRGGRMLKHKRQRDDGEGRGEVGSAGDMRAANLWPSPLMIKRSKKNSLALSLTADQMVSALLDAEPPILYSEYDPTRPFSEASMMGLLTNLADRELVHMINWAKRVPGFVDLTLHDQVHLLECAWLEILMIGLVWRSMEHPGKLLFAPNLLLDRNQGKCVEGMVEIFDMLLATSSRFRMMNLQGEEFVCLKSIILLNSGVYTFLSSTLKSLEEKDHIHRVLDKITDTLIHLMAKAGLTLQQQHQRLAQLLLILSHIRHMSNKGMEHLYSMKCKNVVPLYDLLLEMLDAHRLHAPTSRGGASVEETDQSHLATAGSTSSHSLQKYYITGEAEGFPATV
smiles,measurement,setting,value
C#CCN[C@@H]1CCc2ccccc21,Potency,[1],inactive
same,outcome,[2],inactive
same,outcome,[3],inactive
same,outcome,[4],inactive
same,Potency,[5],inactive
same,Potency,[6],inactive
same,outcome,[7],inactive
same,Potency,[8],inactive
same,outcome,[9],inactive
Cc1c(NC(=O)c2cccnc2)c(=O)n(-c2ccccc2)n1C,Potency,[1],inactive
same,outcome,[2],inactive
same,outcome,[3],inactive
same,outcome,[4],inactive
same,Potency,[5],inactive
same,Potency,[6],inactive
same,outcome,[7],inactive
same,Potency,[8],inactive
same,outcome,[9],inactive
CC(C)C1OCCN1CCOC(=O)NCCCCCCNC(=O)OCCN1CCOC1C(C)C (stereo not given),Potency,[1],inactive
same,outcome,[2],inactive
same,outcome,[3],inactive
same,outcome,[4],inactive
same,Potency,[5],inactive
same,Potency,[6],inactive
same,outcome,[7],inactive
same,Potency,[8],inactive
same,outcome,[9],inactive
CC(=O)O[C@H]1C[C@@H]2CC[C@@]1(C)C2(C)C,Potency,[10],inactive
same,outcome,[4],inactive
same,Potency,[8],inactive
same,outcome,[9],inactive
CC/C=C\CCOC(=O)c1ccccc1O,Potency,[1],inactive
same,outcome,[2],inactive
same,outcome,[3],inactive
same,outcome,[4],inactive
same,Potency,[5],inactive
same,Potency,[6],inactive
same,outcome,[7],inactive
same,Potency,[8],inactive
same,outcome,[9],inactive
C=CCOC(=O)CCCCCC,Potency,[10],inactive
same,outcome,[4],inactive
same,Potency,[8],inactive
same,outcome,[9],inactive
CC(=O)O[C@@H]1CC2CCC1(C)C2(C)C (stereo not given in full),Potency,[10],inactive
same,outcome,[4],inactive
same,Potency,[8],inactive
same,outcome,[9],inactive
CCC/C=C(\C=O)CC,Potency,[1],inactive
same,outcome,[2],inactive
same,outcome,[3],inactive
same,outcome,[4],inactive
same,Potency,[5],inactive
same,Potency,[6],inactive
same,outcome,[7],inactive
same,Potency,[8],inactive
same,outcome,[9],inactive
CC1CC(=O)CC(C)(C)C1 (stereo not given),Potency,[1],inactive
same,outcome,[2],inactive
same,outcome,[3],inactive
same,outcome,[4],inactive
same,Potency,[5],inactive
same,Potency,[6],inactive
same,outcome,[7],inactive
same,Potency,[8],inactive
same,outcome,[9],inactive
CCOCCOCC,Potency,[1],inactive
same,outcome,[2],inactive
same,outcome,[3],inactive
same,outcome,[4],inactive
same,Potency,[5],inactive
same,Potency,[6],inactive
same,outcome,[7],inactive
same,Potency,[8],inactive
same,outcome,[9],inactive
CCNC(=O)NCc1cccc(Cl)c1,Potency,[1],inactive
same,outcome,[2],inactive
same,outcome,[3],inactive
same,outcome,[4],inactive
same,Potency,[5],inactive
same,Potency,[6],inactive
same,outcome,[7],inactive
same,Potency,[8],inactive
same,outcome,[9],inactive
O=S(=O)(O)c1ccc2c(N=Nc3ccc(S(=O)(=O)O)c4ccccc34)c(O)c(S(=O)(=O)O)cc2c1,"activity, negative = inhibition",[1],-4.92% [at 8.44 µM]
same,outcome,[2],inactive
same,outcome,[4],inactive
same,Potency,[8],9.44 µM (active)
same,"activity, negative = inhibition",[9],-13.1% [at 8.47 µM]
O=C1c2ccccc2C(=O)c2cc(Cl)ccc21,"activity, negative = inhibition",[1],31.6% [at 8.44 µM]
same,activation,[2],1.1% [at 8.08 µM]
same,"activity, negative = inhibition",[3],-4.44% [at 6.71 µM]
same,"activity, negative = cytotoxicity",[4],-11.1% [at 6.72 µM]
same,activation,[5],-3.38% [at 6.71 µM]
same,"activity change, negative = inhibition",[7],1.09% [at 8.47 µM]
same,"activity change, negative = cytotoxicity",[8],5.98% [at 8.47 µM]
same,"activity, negative = inhibition",[9],23.3% [at 8.47 µM]
CC(N)CCCC(C)(C)O (stereo not given),Potency,[1],inactive
same,outcome,[2],inactive
same,outcome,[4],inactive
same,Potency,[8],inactive
same,outcome,[9],inactive
CC(O)COC(C)(C)C (stereo not given),Potency,[1],inactive
same,outcome,[2],inactive
same,outcome,[4],inactive
same,Potency,[8],inactive
same,outcome,[9],inactive
CSc1cnccn1,Potency,[1],inactive
same,outcome,[2],inactive
same,outcome,[3],inactive
same,outcome,[4],inactive
same,Potency,[5],inactive
same,Potency,[6],inactive
same,outcome,[7],inactive
same,Potency,[8],inactive
same,outcome,[9],inactive
CO/N=C(/C(=O)N[C@@H]1C(=O)N2C(C(=O)[O-])=C(C[n+]3ccn4ncccc43)CS[C@H]12)c1nsc(N)n1,outcome,[3],inactive
same,outcome,[4],inactive
same,Potency,[5],inactive
same,Potency,[6],inactive
same,outcome,[7],inactive
same,Potency,[8],inactive
same,outcome,[9],inactive
CCc1occc(=O)c1O,Potency,[1],inactive
same,outcome,[2],inactive
same,outcome,[4],inactive
same,Potency,[5],inactive
same,Potency,[6],inactive
same,outcome,[7],inactive
same,Potency,[8],inactive
same,outcome,[9],inactive
CCCCCCCCCCCCCCCCCC#N,Potency,[1],inactive
same,outcome,[2],inactive
same,outcome,[3],inactive
same,outcome,[4],inactive
same,Potency,[5],inactive
same,Potency,[6],inactive
same,outcome,[7],inactive
same,outcome,[9],inactive
OCCN1CCOCC1,Potency,[1],inactive
same,outcome,[2],inactive
same,Potency,[5],inactive
same,Potency,[6],inactive
same,outcome,[7],inactive
same,Potency,[8],inactive
same,outcome,[9],inactive
OC[C@@H](O)C(O)[C@@H](O)CO (stereo not given in full),Potency,[1],inactive
same,outcome,[2],inactive
same,Potency,[8],inactive
same,outcome,[9],inactive
